# What was measured:
# Experiment in all cases: DAPPL (digital affinity profiling via proximity ligation, sequencing); 10 mM Tris-HCl pH 7.5, 50 mM NaCl, 1 mM DTT, 4% glycerol, room temperature, 30 min; GST-TFs on glutathione beads, 16-mer random dsDNA library, 0.1% formaldehyde crosslink after washing; high values mean tight binding
# Settings in all cases: protein: recombinant; tags: N-terminal GST; dsDNA, one strand shown
# GABPA = target: T1, GABPA (Homo sapiens, UniProt Q06546 1-454)
# T1 sequence: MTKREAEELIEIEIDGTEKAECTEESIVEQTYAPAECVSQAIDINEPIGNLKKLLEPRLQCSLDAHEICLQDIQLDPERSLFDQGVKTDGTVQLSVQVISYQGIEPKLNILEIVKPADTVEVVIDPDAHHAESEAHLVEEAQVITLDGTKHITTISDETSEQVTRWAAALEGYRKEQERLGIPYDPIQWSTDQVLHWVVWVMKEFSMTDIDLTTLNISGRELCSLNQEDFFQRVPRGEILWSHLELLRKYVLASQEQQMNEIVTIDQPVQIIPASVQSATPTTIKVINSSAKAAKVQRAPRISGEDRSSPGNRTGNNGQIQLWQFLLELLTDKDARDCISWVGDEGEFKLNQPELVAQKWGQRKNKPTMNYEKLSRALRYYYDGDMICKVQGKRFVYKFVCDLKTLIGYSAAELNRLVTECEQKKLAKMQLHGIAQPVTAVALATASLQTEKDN
# Procedure, shortened: (§1)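 Sequencing on an Illumina NextSeq500 followed washing, crosslinking with 0.1% formaldehyde, proximity ligation (BsaI/T4 ligase, 1 h, 37 °C) and PCR amplification of pools that had been incubated for 30 min at room temperature with 200 nmole of a random double-stranded 16-mer DNA library in Tris/NaCl/DTT/glycerol buffer. Each pool held DNA-barcoded human transcription factors, expressed in yeast as GST fusions and captured on glutathione beads, plus a tag-only sample. Binding signal is a hexamer's read frequency for a factor divided by its frequency in the tag-only sample.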
# SPIB = SPIB (Homo sapiens, UniProt Q01892 1-262)
# Sequence of SPIB (Q01892 whole entry): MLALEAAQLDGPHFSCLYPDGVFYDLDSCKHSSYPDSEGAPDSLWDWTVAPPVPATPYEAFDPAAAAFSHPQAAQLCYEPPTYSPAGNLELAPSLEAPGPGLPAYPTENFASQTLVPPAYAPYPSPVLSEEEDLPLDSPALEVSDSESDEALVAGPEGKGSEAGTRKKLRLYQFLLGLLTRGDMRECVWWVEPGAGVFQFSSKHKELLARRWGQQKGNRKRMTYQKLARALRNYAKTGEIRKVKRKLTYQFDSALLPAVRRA
# Procedure, shortened: as §1
# ETV5 = ETV5 (Homo sapiens, UniProt P41161 1-510)
# Sequence of ETV5 (P41161 whole entry): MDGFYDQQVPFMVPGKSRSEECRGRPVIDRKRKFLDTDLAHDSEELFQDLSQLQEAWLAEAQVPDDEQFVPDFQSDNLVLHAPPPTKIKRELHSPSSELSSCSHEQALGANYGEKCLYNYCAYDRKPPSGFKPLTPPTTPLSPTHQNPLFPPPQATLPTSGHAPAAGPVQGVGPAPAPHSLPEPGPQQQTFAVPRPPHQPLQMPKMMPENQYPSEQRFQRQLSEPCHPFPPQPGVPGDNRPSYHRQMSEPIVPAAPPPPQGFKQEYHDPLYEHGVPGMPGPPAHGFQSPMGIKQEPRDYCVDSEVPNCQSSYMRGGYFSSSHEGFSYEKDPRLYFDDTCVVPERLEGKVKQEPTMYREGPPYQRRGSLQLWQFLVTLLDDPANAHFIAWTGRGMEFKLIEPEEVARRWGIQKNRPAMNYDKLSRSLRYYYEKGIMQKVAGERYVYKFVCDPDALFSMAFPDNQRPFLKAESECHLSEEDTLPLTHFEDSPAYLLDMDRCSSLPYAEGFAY
# Procedure, shortened: as §1
# ELF4 = ELF4 (Homo sapiens, UniProt Q99607 1-663)
# Sequence of ELF4 (Q99607 whole entry): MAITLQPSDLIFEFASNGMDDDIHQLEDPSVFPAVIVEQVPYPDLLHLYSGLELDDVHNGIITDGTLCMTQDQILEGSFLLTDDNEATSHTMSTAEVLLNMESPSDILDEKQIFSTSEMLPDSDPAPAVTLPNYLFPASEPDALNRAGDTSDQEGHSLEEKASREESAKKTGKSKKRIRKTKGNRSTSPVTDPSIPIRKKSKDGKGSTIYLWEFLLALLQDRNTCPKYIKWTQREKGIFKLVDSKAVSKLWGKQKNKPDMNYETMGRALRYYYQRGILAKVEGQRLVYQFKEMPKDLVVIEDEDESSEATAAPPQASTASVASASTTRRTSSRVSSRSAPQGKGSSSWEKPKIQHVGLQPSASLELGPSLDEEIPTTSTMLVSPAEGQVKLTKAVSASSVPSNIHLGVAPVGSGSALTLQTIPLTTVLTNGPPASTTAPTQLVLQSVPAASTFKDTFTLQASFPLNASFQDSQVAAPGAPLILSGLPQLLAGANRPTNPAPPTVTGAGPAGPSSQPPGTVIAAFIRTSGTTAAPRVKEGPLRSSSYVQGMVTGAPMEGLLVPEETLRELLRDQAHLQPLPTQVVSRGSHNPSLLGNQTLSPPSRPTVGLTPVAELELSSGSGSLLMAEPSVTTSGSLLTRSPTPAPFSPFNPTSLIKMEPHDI
# Procedure, shortened: as §1
# ELK4 = target: T2, ELK4 (Homo sapiens, UniProt P28324-2 1-405)
# T2 sequence: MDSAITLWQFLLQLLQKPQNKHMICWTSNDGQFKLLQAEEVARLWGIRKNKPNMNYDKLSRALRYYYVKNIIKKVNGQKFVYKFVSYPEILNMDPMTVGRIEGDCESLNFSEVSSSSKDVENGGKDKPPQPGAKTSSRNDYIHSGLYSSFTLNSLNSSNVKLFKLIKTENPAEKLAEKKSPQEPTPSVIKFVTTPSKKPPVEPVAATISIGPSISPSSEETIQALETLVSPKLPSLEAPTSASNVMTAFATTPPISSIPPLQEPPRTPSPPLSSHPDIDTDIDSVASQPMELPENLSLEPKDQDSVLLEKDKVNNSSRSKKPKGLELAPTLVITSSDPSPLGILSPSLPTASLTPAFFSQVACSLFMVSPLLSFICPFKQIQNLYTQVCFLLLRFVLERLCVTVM
# Procedure, shortened: as §1
# ETV2 = target: T3, ETV2 (Homo sapiens, UniProt O00321 1-342)
# T3 sequence: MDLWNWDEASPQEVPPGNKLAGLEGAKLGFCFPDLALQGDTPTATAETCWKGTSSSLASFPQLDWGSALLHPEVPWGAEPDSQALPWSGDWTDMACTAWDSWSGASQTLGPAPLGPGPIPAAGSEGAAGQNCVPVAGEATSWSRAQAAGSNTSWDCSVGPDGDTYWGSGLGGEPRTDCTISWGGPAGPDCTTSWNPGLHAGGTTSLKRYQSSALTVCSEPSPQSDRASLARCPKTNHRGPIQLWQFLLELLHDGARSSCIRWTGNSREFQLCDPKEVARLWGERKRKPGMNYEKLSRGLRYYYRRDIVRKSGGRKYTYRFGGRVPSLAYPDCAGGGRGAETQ
# Procedure, shortened: as §1
# ETV3L = target: T4, ETV3L (Homo sapiens, UniProt Q6ZN32 1-361)
# T4 sequence: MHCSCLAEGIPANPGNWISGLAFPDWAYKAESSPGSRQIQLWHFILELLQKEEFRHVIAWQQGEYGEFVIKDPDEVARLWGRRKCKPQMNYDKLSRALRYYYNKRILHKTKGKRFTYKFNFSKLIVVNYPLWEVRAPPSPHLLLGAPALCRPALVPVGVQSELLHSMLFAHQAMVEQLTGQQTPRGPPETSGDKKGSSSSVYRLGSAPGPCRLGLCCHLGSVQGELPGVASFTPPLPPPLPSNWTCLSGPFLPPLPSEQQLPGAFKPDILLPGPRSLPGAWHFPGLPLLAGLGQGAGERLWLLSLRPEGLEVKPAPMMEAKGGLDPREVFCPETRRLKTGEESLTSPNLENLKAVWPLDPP
# Procedure, shortened: as §1
# ETV7 = target: T5, ETV7 (Homo sapiens, UniProt Q9Y603 1-341)
# T5 sequence: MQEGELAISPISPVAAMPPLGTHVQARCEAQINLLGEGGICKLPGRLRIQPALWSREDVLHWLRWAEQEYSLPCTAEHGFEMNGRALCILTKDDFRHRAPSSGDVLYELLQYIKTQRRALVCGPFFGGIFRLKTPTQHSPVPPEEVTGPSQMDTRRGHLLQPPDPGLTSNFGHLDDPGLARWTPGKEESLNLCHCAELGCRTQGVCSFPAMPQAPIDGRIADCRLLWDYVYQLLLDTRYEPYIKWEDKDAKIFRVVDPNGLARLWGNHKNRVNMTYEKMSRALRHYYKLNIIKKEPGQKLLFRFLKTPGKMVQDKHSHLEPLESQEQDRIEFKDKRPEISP
# Procedure, shortened: as §1
# ETV6 = ETV6 (Homo sapiens, UniProt P41212 1-452)
# Sequence of ETV6 (P41212 whole entry): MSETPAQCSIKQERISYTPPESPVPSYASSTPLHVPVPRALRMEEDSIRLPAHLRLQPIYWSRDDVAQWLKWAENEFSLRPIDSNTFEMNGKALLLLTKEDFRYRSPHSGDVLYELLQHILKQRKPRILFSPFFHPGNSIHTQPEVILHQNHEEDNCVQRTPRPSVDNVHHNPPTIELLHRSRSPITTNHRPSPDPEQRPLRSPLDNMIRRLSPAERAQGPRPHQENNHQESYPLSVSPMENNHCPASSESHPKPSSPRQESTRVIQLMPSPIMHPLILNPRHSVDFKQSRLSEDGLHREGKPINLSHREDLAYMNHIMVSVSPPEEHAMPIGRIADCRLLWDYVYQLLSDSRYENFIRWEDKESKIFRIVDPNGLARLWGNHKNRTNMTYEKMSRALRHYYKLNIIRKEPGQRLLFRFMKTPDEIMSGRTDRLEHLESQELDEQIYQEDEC
# Procedure, shortened: as §1
sequence,measurement,setting,value
CGCGTA,binding signal,GABPA,"1.01 fold enrichment (6-mer frequency, TF over GST control)"
same,binding signal,SPIB,"1.05 fold enrichment (6-mer frequency, TF over GST control)"
same,binding signal,ETV5,"1 fold enrichment (6-mer frequency, TF over GST control)"
same,binding signal,ELF4,"1.08 fold enrichment (6-mer frequency, TF over GST control)"
same,binding signal,ELK4,"1.07 fold enrichment (6-mer frequency, TF over GST control)"
same,binding signal,ETV2,"1.03 fold enrichment (6-mer frequency, TF over GST control)"
same,binding signal,ETV3L,"1.01 fold enrichment (6-mer frequency, TF over GST control)"
same,binding signal,ETV7,"1.07 fold enrichment (6-mer frequency, TF over GST control)"
same,binding signal,ETV6,"1.01 fold enrichment (6-mer frequency, TF over GST control)"

# — article PMC7862700, “An all-to-all approach to the identification of sequence-specific readers for epigenetic DNA modifications on cytosine”
